Measured values: PubChem BioAssay AID2013 (Sanford-Burnham Center for Chemical Genomics, 2009)
Where “and” joins values, the source holds several entries; their conditions need not be identical. Identical values can stand only once. The whole screen tested about 290,000 compounds, of which about 370 (0.13%) were called active. The entries come from a sample that favours actives as a whole. Results with a measured potency or affinity are listed apart. A number with no mark means an inactive call.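 How the source made its calls: active means spots per cell inhibited over 60%, with over 100 cells counted and total cytoplasm intensity under 500,000; inconclusive means wells with under 100 cells, flagged as likely toxic; inactive means the rest.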

What follows are compounds tested against G-protein coupled receptor 55 (Homo sapiens) (UniProt Q9Y2T6) (assay: inhibition of LPI-stimulated GPR55 beta-arrestin translocation – imaging, U2OS, beta-arrestin-GFP, LPI agonist, primary screen (AID 2013;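 further: U2OS cells stably carrying GPR55 and arrestin-GFP stimulated by 5 µM LPI near EC80; imaged beta-arrestin-GFP aggregate spots per cell after agonist stimulation; plate controls were LPI-stimulated DMSO wells for no effect and DMSO wells without LPI for full effect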)). Conditions: LPI antagonism, at 10 µM, stronger effect = higher value.
Sequence of G-protein coupled receptor 55 (Homo sapiens) (Q9Y2T6 whole entry, looked up): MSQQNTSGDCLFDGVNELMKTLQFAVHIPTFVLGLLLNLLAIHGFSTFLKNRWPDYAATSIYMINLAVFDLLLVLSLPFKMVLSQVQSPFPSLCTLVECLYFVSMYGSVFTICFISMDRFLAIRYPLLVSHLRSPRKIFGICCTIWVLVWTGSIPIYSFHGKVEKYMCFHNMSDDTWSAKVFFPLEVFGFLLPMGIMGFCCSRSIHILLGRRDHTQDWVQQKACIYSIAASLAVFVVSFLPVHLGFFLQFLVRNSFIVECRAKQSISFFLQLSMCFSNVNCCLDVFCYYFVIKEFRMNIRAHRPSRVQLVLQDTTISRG

SMILES | inhibition
CCOC(=O)C1CCN(CC(=O)Nc2ccc(OC)c(Cl)c2)CC1 | 17.5%
O=C(COc1ccc(Cl)cc1Cl)Nc1ccc(S(=O)(=O)NC2=NCCCCC2)cc1 | 3.6%
CCCCCCCCOC(=O)c1c(CSC(=N)N)n(C)c2cc(Br)c(OC(C)=O)cc12 | 23.7%
CCOc1ccc(-n2nc3c(=O)[nH]nc(C)c3c2C)cc1 | 7.8%
O=C(c1csc2ccccc12)n1cccn1 | -12.1%
CC(NC(=O)CCc1nnc(CCCc2ccccc2)o1)c1ccccc1 (centres undefined) | -2.7%
Cc1nn(C(C)(C)C)c(OC(=O)c2ccco2)c1Sc1ccccc1 | 7%
COc1cccc(N(C(=O)c2cccs2)c2nc3ccccc3s2)c1 | 0.2%
CCOc1cc(CNCCO)cc(Br)c1OCc1ccc(Cl)cc1Cl | 11.8%
COc1ccc(-c2cc(N)n(S(=O)(=O)c3ccc(F)cc3)n2)cc1OC | 1.3%
COc1ccc(C2C(C#N)=C(N)Oc3c2c(-c2ccccc2)nn3-c2ccccc2)c(OC)c1OC (centres undefined) | 79.5%
O=C(c1cccc(C(F)(F)F)c1)N1CCN(S(=O)(=O)c2ccc(Cl)s2)CC1 | 9.8%
O=C(N/N=C/c1ccc(O)cc1)c1cc(C23CC4CC(CC(C4)C2)C3)[nH]n1 | -6.9%
Cc1ccc(N(CC(O)CON=C2c3ccccc3-c3ccccc32)S(C)(=O)=O)cc1 (centres undefined) | 2.5%
CSc1nnc(-c2sccc2OCc2ccc(C)cc2)n1C | 28.1%
O=C(O)c1cc(-c2ccc(/C=C3/SC(=S)N(Cc4ccccc4)C3=O)o2)ccc1Cl | 61.2% (active)
O=C(NC1CCCN(c2ccc(C(F)(F)F)cn2)C1)c1cc(Cl)ccc1F (centres undefined) | 9.1%
O=C1NC2(CCCCCC2)N=C1c1ccc(Br)cc1 | 2.5%
COC(=O)C1=C(C)N(Cc2ccccc2)C(=S)N[C@H]1c1cccc(F)c1 | 18.7%
CC(C)C[C@H](NC(=O)c1[nH]cnc1C(=O)Nc1ccc(CNC(=O)OC(C)(C)C)cc1)C(=O)OCc1ccccc1 | 7%
Cn1c(C(=O)N[C@@H](Cc2ccccc2)C(=O)NCCC(=O)O)cc2cc(Cl)ccc21 | 2.2%
Cc1csc(NC(=O)c2cccc(S(=O)(=O)N3CCN(C)CC3)c2)n1 | 5%
C=C(c1ccc(OC)cc1)c1ccc(OC)cc1 | -8%

SMILES | inhibition
CCOC(=O)c1cc2c(=O)n3cccc(C)c3nc2n(Cc2ccccc2Cl)c1=N | 85.6% (active)
COc1ccc(-c2csc(-n3ncc(C(=O)O)c3C(F)(F)F)n2)cc1 | 0.6%
O=C(O)CN1C(=O)/C(=C/c2ccc(SCc3ccccc3)o2)SC1=S | 4.7%
O=C(Nc1ccc(N2CCOCC2)cc1)c1cc(-c2ccncc2)nc2ccccc12 | 15.8%
Cc1cc(F)ccc1NC(=O)C1CCN(S(=O)(=O)c2ccc3c(c2)CCCC(=O)N3)CC1 | 8.1%
CC(=O)NS(=O)(=O)c1ccc(NC(=O)C(Sc2ccccc2)c2ccccc2)cc1 (centres undefined) | 8%
Cc1cc(NC(=O)CSc2nnc(C)o2)no1 | 4.5%
Cc1ccc(S(=O)(=O)NCCc2nnc3ccc(SCC(=O)Nc4nc5ccccc5s4)nn23)cc1 | -1.2%
Cc1nnc(-c2cccc(Br)c2)c2cn(-c3cccc(Br)c3)nc12 | 1.6%
Nc1c2c(nn1-c1ccc(F)cc1)CSC2 | -2.1%
CC(/C=C\c1cccnc1)=C/C(=O)O | 13.6% and 11.7%
Cc1cc(C)cc(-c2nnc(SCC(=O)c3ccc4c(c3)OCCO4)o2)c1 | -7.3%
N#CC(c1ccccn1)c1ncc(C(F)(F)F)cc1Cl (centres undefined) | 3.6%
CCCN1C(=O)/C(=C/c2c(NCCCOCC)nc3c(C)cccn3c2=O)SC1=S | 8%
CC1CC(N(C(=O)c2ccc(Cl)cc2)c2ccccc2)c2ccccc2N1C(=O)c1ccco1 (centres undefined) | 10.9%
CCN(CC(O)CON=C1c2ccccc2-c2ccccc21)S(=O)(=O)c1ccc(C)cc1 (centres undefined) | 89.1% (active)
O=C(Nc1nnc(-c2ccccc2)o1)c1cc(Cl)sc1Cl | -2.3%
N=C1SCC(=O)N1c1ncc(Cc2cccc(Cl)c2)s1 | 98.9% (active)
COC(=O)c1sc(NC(=O)c2c(F)cccc2F)c(C#N)c1C | -4.7%
O=C(CN1CCN(C(=O)c2ccco2)CC1)Nc1ccc(F)cc1F | 10.4%
Cc1ccc(N/N=C(\C#N)C(=N)N2CCCCCC2)cc1 | -5%
CCCCCn1c(=O)[nH]c2cc(C(=O)NCc3ccc4c(c3)OCO4)ccc2c1=O | 31.9%
CC(=O)c1c(C)nc2ccccn12 | 5.4%

SMILES | inhibition
Cc1ccc(C(=O)Nc2ccccc2N2CCCCC2)cc1 | 0.4%
Cc1ccc(CNC(=O)C(NS(=O)(=O)c2ccc3nc(C)sc3c2)C(C)C)cc1 (centres undefined) | 3.8%
CCCOC(=O)c1ccc(Oc2c(-c3ccc(O)cc3O)n[nH]c2C)cc1 | 36.9%
Fc1ccc(Nc2nc(NCc3ccco3)c3ccccc3n2)cc1 | 60.1%
CC(C)N(C(=O)CSc1nc2ccccc2n1Cc1ccccc1)C(C)C | 2%
CCCn1c2c(c(O)c(C(=O)Nc3ncccc3O)c1=O)CCCC2 | -10.6%
CC1CCN(C(=O)c2ccc([N+](=O)[O-])o2)CC1 | 5.5%
CCOC(=O)c1c(C)[nH]c(C)c1S(=O)(=O)N(C)CC(=O)Nc1cccc(F)c1 | 8%
CCOc1ccc(NC(=O)CN(C)S(=O)(=O)c2ccc3c(c2)CCC(=O)N3)cc1 | -0.4%
Cc1c(Br)c([N+](=O)[O-])nn1CC(=O)N1CCN(C23CC4CC(CC(C4)C2)C3)CC1 | 10.9%
COc1ccc(C(=S)N2CCOCC2)cc1OC(=O)c1ccc([N+](=O)[O-])cc1[N+](=O)[O-] | 6.8%
COc1ccc(C2c3ccc(O)cc3Oc3ncn(Cc4ccco4)c(=N)c32)cc1OC (centres undefined) | 33%
CCOC(=O)c1cn(CC2CC2)c2cc(F)c(F)cc2c1=O | -1.8%
COc1cc(/C=C(/NC(=O)c2ccccc2)C(=O)N2CCOCC2)c([N+](=O)[O-])cc1OC | 13.2%
CN1CCN(C(=S)SCC(=O)N2CCCc3ccccc32)CC1 | 23.2%
Cc1cc(CSc2ccccc2)ccc1NC(=O)COc1ccccc1C | 5.6%
O=c1[nH]c(Cc2ccccc2)nc2scc(-c3ccccc3)c12 | -0.4%
OC(COc1cccc2ccccc12)CN1CCCC1 (centres undefined) | -4.7%
CCCN(CC1CC1)C(=O)COC(=O)c1ccc(CNS(=O)(=O)c2ccc(F)c(Cl)c2)cc1 | 0.7%
CCOC(=O)c1cc(C#N)c(Oc2cccc(C(F)(F)F)c2)nc1-c1ccccc1 | 10%
O=S(=O)(Nc1ccc(Cc2ccncc2)cc1)c1ccc(Cl)cc1 | -2.3%
Cc1ccc(/C=N/Nc2nc(C)cc(C)n2)cc1 | 0.6%
CCN1CCN(CCNC(=O)c2ccc(/C=C3/Sc4ccccc4N(Cc4cccc(Cl)c4)C3=O)cc2)CC1 | 7.6%

SMILES | inhibition
COc1ccc(-c2sc(Nc3ccccc3)n[n+]2C)c(C)c1C | -7%
Cc1cc2nc(-c3ccc[nH]c3=O)n(Cc3cccc(F)c3)c2cc1C | 8.3%
CCOC(=O)c1c(CN2CCOCC2)n(-c2ccccc2)c2cc(Br)c(OC)cc12 | 23.1%
O=C(CSc1nc2ccccc2o1)Nc1ccccc1N1CCOCC1 | -2.4%
Cc1ccc(-c2ccnc3cc(C)nn23)cc1 | 13.3%
Cc1ccc(-c2csc3ncnc(Oc4cccc5ccc(C)nc45)c23)cc1 | 3.8%
Cc1ccccc1Nc1nc(NCc2ccco2)c2ccccc2n1 | 54.3%
O=C(CNC(=S)N(Cc1ccc(F)cc1)C1CCCCC1)NCCN1CCOCC1 | 12.3%
O=C(/C=C/c1ccc(S(=O)(=O)N2CCOCC2)cc1)N1CCN(c2ccccc2)CC1 | -10.2%
N=C1SCC(=O)N1c1ncc(Cc2ccccc2Cl)s1 | 38%
CN(C(=O)c1ccc(OC2CCN(Cc3ccccn3)CC2)cc1)C1CCCCC1 | -18.7%
CC(=O)N(c1ccccc1)C1CCCC1 | 3.9%
O=S(=O)(NC1CCCCC1Oc1ccccc1)c1ccc(Cl)cc1 (centres undefined) | 12.4%
COC(=O)c1cc2n3ccccc3c(C)c(-c3ccccc3)c-2c1C(=O)OC | 6.5%
COc1ccc(NC(C)=O)cc1NC(=O)CN1CCN(CC(=O)Nc2ccccc2Cl)CC1 | 21.6%
Clc1nc(CN2CCOCC2)nc2sc3c(c12)CCC3 | 19%
CCC(C)c1ccc(S(=O)(=O)N2CCN(S(=O)(=O)c3ccc(NC(C)=O)cc3)CC2)cc1 (centres undefined) | 6.4%
c1ccc2c(-c3ccncc3)c[nH]c2c1 | -22.9%
Oc1ccccc1N=Nc1nc(-c2ccccc2)c(-c2ccccc2)[nH]1 | 15.7%
CC(=O)c1ccc(NC(=O)COc2ccccc2C(=O)Nc2ccc(C)cn2)cc1 | 10%
